Measured values published in PubChem BioAssay AID686978 (National Center for Advancing Translational Sciences (NCATS), 2013).
Screen size: about 420,000 compounds; about 64,000 (15%) were called active. Inconclusive results (about 27%) are left out. The call rests on the fitted dose curve; in most records, active means well fitted inhibition curve with a large enough effect; inconclusive means small, poorly fitted or top-dose-only effect; inactive means flat fitted curve, though single readings scatter. Not all results are given here. Where a call stands in place of a potency, no number is given.

Test: qHTS for Inhibitors of human tyrosyl-DNA phosphodiesterase 1 (TDP1): qHTS in cells in absence of CPT; further: nearly all actives have a fitted effect of over 55% in size
Conditions: DT40 Tdp1-/- hTDP1 cells, no CPT, ATP luminescence, 48 h; activity change, negative = growth inhibition: at 46.2 µM (top of the series)
Summary of the method: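 DT40 Tdp1-/-;hTDP1 cells, no CPT (DMSO vehicle only), 400 cells/well; compounds pin-transferred; ≥48 hr, 37 °C; CellTiter-Glo 30 min RT dark, luminescence read.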
Potency means the concentration at half of the fitted maximal effect.

Compound | Potency
COc1ccc2c(c1)C(c1cccs1)=NNC(c1cccnc1)=N2 | inactive
Cn1c(SCC(=O)NC2CCCCC2)nnc1-c1ccc(N)cc1 | inactive
O=C(Cc1ccc(Br)cc1)NCCN1CCOCC1 | inactive
CCc1ccc(NC(=O)CSc2nnc(-c3cnccn3)n2Cc2ccco2)cc1 | inactive
O=C1CCC(Cc2ccccc2)N1 (configuration not stated) | inactive
COc1cc(N=Cc2c(O)[nH]c3ccccc23)cc(OC)c1OC | 13 µM (active)
Cc1ccc(Cl)cc1NC(=O)COC(=O)C1CCCCC1 | inactive
CN1CCN(C(=O)c2ccc(-c3ccc(Br)cc3)o2)CC1 | inactive
Cc1ccc(C(=O)Nc2nnc(C3=COCCO3)o2)cc1C | 23.1 µM (active)
Cc1ccc2c(CSc3nncs3)cc(=O)oc2c1 | inactive
O=C(NCC(=O)N1CCCC(C(F)(F)F)C1)c1ccccc1F (configuration not stated) | inactive
COc1ccc(C(=O)N2CCCN(C)CC2)c(OC)c1 | inactive
O=C(CCS(=O)(=O)c1ccccc1)NC1CCCC1 | inactive
NC(=O)c1oc2ccccc2c1NC(=O)CS(=O)(=O)c1ccccc1 | inactive
COc1cc(N2C(=O)CSC2=S)cc(OC)c1OC | inactive
CCc1nc2cc(C(=O)NCC3CCS(=O)(=O)C3)cc(NC(=O)c3ccccc3OC)c2n1C (configuration not stated) | inactive
O=C(N[C@H]1C/C=C\C(c2cccc(F)c2)N(Cc2ccccc2)C(=O)C1)OCC1c2ccccc2-c2ccccc21 (some centres not stated) | 20.6 µM (active)
CCn1c2ccccc2c2nnc(SCC(=O)O)nc21 | inactive
CN(C)c1ccc(/C=C/c2sc3ccccc3[n+]2CCCCBr)cc1 | 0.316 µM (active)
COc1ccccc1NC(=O)CSc1nnc(Cn2nnc(-c3ccccc3)n2)n1-c1ccccc1 | 20.6 µM (active)
CCN1/C(=C/C(=S)Nc2ccccc2)Sc2ccccc21 | 4.11 µM (active)
c1ccc(CCC2=NCCn3cccc32)cc1 | inactive
CC(NC(=O)CN1CCN(Cc2ccc(Cl)cc2)C1=O)c1ccc2c(c1)OCCO2 (configuration not stated) | inactive
CCCCOc1ccc(Cn2c(=O)oc3ccc(C)cc32)cc1OC | 14.6 µM (active)
COC(=O)C[C@@H]1C=C[C@@H](NC(=O)c2cccnc2)[C@@H](CO)O1 | inactive
COc1ccc2c(c1)c1nc3n(c(=O)c1n2CC(=O)Nc1ccccc1)CCS3 | inactive

Compound | Potency
C[C@]12c3[nH]c4ccc(Cl)cc4c3CCN1C(=O)[C@@H](CC(=O)NCCCn1ccnc1)C[C@@H]2C(=O)N1CCOCC1 | inactive
Cc1cccc(N2O[C@H]3C=CC2CCCC3)n1 | inactive
CN(C)CC(C)(C)CNC(=O)c1cc(Br)cc(Br)c1O | inactive
Cc1occc1-c1nnc(SCC(=O)NC2CCCCC2)o1 | inactive
O=C(Nc1ccc(C(=O)O)c(O)c1)c1ccccc1 | inactive
CCCCN(CCCC)CCCNC(=O)CN1C(=O)COc2ccc(S(=O)(=O)N3CCC(C)CC3)cc21 | 9.2 µM (active)
Cc1cc2ccccn2c1C(=O)c1cccc(S(=O)(=O)N2CCOCC2)c1 | 16.4 µM (active)
Cc1cc(F)ccc1S(=O)(=O)Nc1ccc(C(=O)N(C)Cc2ccco2)cc1 | inactive
O=C1NC[C@H](CCCCN2C[C@H](Cc3ccc(O)cc3)N(CCc3ccccc3)C(=O)C2=O)N(CCc2ccccc2)C1=O | inactive
CCOc1ccc(Nc2ncnc3scc(-c4ccc(OC)cc4)c23)cc1 | 18.4 µM (active)
CCOC(=O)c1sc(NC(=O)C(CC)Sc2nccn2C)nc1C (configuration not stated) | inactive
COc1cc(C(=O)N2CCOCC2)cc(OC)c1OC | inactive
C=CCOc1ccc(/C=C/C(=O)OCC(=O)NCC2CCCO2)cc1 (configuration not stated) | inactive
COCC(=O)Nc1c(I)c(C(=O)NCC(O)CO)c(I)c(C(=O)N(C)CC(O)CO)c1I (configuration not stated) | inactive
Cc1ccc(C)c(N2CCN(C(=O)CCCCn3c(=O)[nH]c4ccccc4c3=O)CC2)c1 | 20.6 µM (active)
O=C(COC(=O)CSc1nnc(-c2ccc(Cl)cc2)o1)Nc1cc(Cl)cc(Cl)c1 | inactive
Cc1cc(=O)cc(C)[nH]1 | inactive
COc1ccc(S(=O)(=O)N2CCCCCC2)cc1NC(=O)Cc1ccc(OC)c(OC)c1 | inactive
O=C(CSc1ccc(-c2ccc(-n3cccn3)cc2)nn1)Nc1ccc([N+](=O)[O-])cc1 | inactive
Cc1cccc(C(=O)NC(=S)N2CCN(c3ccc([N+](=O)[O-])cc3)CC2)c1 | 16.4 µM (active)
Cc1ccc(CC2C(=O)N(c3ccc(F)cc3)C(=O)C2C)cc1 (configuration not stated) | inactive
COc1cccc(NC(=O)CSc2nnc(Cc3ccc(OC)c(OC)c3)o2)c1 | inactive
O=C(NCc1ccc(F)cc1)C1CCC(CNc2c(N3CCOCC3)c(=O)c2=O)CC1 (configuration not stated) | inactive
Cc1[nH]n(C)c(=O)c1N=Nc1ccc(S(C)(=O)=O)cc1 | inactive
CC(C)(C)c1ccccc1NC(=O)CN1C(=O)NC2(CCCC2)C1=O | inactive
COc1ccc(C(=O)NCc2nnc(SCC(=O)Nc3cccc(OC)c3)o2)cc1 | inactive
